Screens deposited in PubChem by The Scripps Research Institute Molecular Screening Center.
The list is not random: actives were taken first. Their share in the collection is about 4.8%.
ssDAF12 agonist: activates DAF-12 receptor from parasite S. stercoralis | HEK293 ssDAF-12/GRIP1 lit1-tk-luc reporter, luminescence; % of 3 µM dafachronic acid response | activation, % at 6.8 µM | 370,000 tested, 1% active;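 active means activation above the mean over all tested compounds plus 3 SD, cut at about 0.9% in these data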;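 further: 0% = DMSO-only wells and 100% = 3 µM delta7-dafachronic acid wells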
hcDAF12 agonist: H. contortus DAF-12 activation, primary screen. HEK293 hcDAF-12 lit1-tk-luc reporter, luminescence; 0% DMSO, 100% Δ7-dafachronic acid. activation, % at 6.8 µM. 370,000 tested, 1.4% active. AID 652067;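 active means activation above the mean of all tested compounds plus 3 SD, cut at about 5.5% in these data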;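 further: 100% = response to 3 µM Δ7-dafachronic acid high control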
DAX1 inh-1: inhibits human nuclear receptor DAX1; HEK293 Gal4-DAX1 luciferase reporter, luminescence; inhibition, % at 6.75 µM; P51843; 340,000 tested, 0.99% active;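 active means inhibition above the mean over all tested compounds plus 3 SD, cut at about 4.2% in these data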;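 further: 0% = DAX1-transfected cells with DMSO and 100% = empty-vector control cells with DMSO; inhibition shows as a rise in luminescence from relieved DAX1 repression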
Target sequence (P51843 207-470 limits assumed): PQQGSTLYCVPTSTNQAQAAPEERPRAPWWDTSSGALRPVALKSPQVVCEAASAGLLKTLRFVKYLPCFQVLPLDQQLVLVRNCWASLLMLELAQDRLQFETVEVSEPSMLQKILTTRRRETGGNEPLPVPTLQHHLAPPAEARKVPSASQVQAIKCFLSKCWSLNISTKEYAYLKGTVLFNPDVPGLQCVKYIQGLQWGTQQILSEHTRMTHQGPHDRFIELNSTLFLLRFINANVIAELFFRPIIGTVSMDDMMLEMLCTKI
DAX1 inh-2: DAX1 (NR0B1) inhibition, primary screen. 370,000 tested, 1.1% active. inhibition, % at 6.8 µM. HEK293T StAR-luciferase reporter, SF-1/DAX-1 repression relief;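 active means inhibition above the mean over all tested compounds plus 3 SD, cut at about 3.6% in these data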;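 further: 0% = DAX-1 cells with DMSO and 100% = cells lacking DAX-1 with DMSO; higher inhibition means more luminescence from relief of DAX-1 repression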
hgDAF12 agonist: agonists of H. glycines DAF-12 nuclear receptor; HEK293 GAL4-hgDAF12 UAS-luciferase reporter, agonist luminescence; normalized to butyrate control; activation, % at 6.8 µM; 370,000 tested, 1.8% active;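 active means activation above a cutoff set at the mean of all screened compounds plus 3 SD, cut at about 10% in these data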;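 further: 0% = DMSO wells and 100% = sodium butyrate wells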
SMARCA2 act: activators of SMARCA2 function; AID 652017; MG213 cells, MMTV-luciferase reporter, dexamethasone, overnight; 370,000 tested, 1% active; activation, % at 9.1 µM; in the data active means activation above about 7.8%;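 further: 0% = vehicle wells and 100% = reference activator wells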
SMARCA2 act conf: SMARCA2 activation, confirmation screen; shares compounds with SMARCA2 act; MG213 cells, MMTV-luciferase with dexamethasone, luminescence, overnight; MG213 cells expressing E1A, Rb sequestered; DMSO wells 0%, reference activator 100%; activation, % at 9.1 µM; 3,500 tested, 30% active;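 active means activation above its plate's cutoff, the mean activation of tested wells plus 3 SD, cut at about 7.9% in these data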
GAL4-VP16 Luc: GAL4-VP16 reporter activation counter-screen. HEK293 GAL4-VP16 pG5luc reporter, luciferase luminescence; scaled: DMSO wells 0%, SAHA wells 100%. 3,500 tested, 41% active. shares compounds with SMARCA2 act. AID 686939. activation, % at 9.1 µM;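 active means activation above the solvent-only control well mean plus 3 SD, averaged across control plates, cut at about 5.2% in these data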
An asterisk follows results filed as active; . = no result given.

SMILES	ssDAF12 agonist	hcDAF12 agonist	DAX1 inh-1	DAX1 inh-2	hgDAF12 agonist	SMARCA2 act	SMARCA2 act conf	GAL4-VP16 Luc
O=S(=O)(Cc1noc(-c2ccccc2Cl)n1)c1ccccn1	1	2	4.9*	1	7	16*	4	9.3*
COc1ccc(N=Nc2[nH]c3ccc(C)cc3c2O)cc1	0	4	0	0	2	0	.	.
Cc1ccc(NC(=O)CSc2nnc(-c3cnccn3)n2Cc2ccco2)cc1	-1	-3	0	-1	-4	23*	-4	0
COc1ccc(-c2nnc(-c3ccccc3)o2)cc1OC	0	1	2	2	10*	8.4*	6	12*
Cc1occc1C(=O)N/N=C/c1ccccc1[N+](=O)[O-]	-1	3	2	1	8	8.2*	6	9.0*
CC(C)[C@@H](CO)NS(=O)(=O)c1ccc(Br)cc1F	-1	-1	1	2	5	-3	.	.
COc1ccc(Cl)cc1NC(=O)CSc1nnc(C)c(=O)n1N	-1	0	1	0	0	8.3*	6	0
Nc1ncnc2c1ncn2C1OC(CO)C(O)C1O (stereo unspecified)	-2	-2	-1	0	0	8.6*	5	0
CCc1ccc(NC(=O)C(=O)N/N=C(\C)CC(=O)Nc2ccc(OC)cc2)cc1	-1	5	1	0	0	-2	.	.
O=C(N/N=C/c1ccc2c(c1)OCO2)C1COc2ccccc2O1 (stereo unspecified)	-1	-1	2	0	1	8.5*	5	1
C=CCn1c(O)c(C2=c3ccccc3=NC2=O)sc1=Nc1ccc(O)cc1	0	4	2	0	2	9.6*	-2	-1
N#Cc1cc(O)c(-n2nnc3ccccc32)cc1C#N	-1	0	0	-1	0	-1	.	.
N#CCSc1nc2ccccc2o1	-1	-1	-1	0	2	-3	.	.
CCOn1c(=O)c(-c2ccc(C)cc2)[n+]([O-])c2ccccc21	-1	0	2	0	3	2	.	.
CC(=O)Nc1cc(-c2cccc(C(=O)NCCN(C)C)c2)cn2c(-c3cccc(C(F)(F)F)c3)cnc12	-1	-1	.	1	1	22*	-15	2
CC(NC(=S)Nc1cccc(C(F)(F)F)c1)C(C)(C)C (stereo unspecified)	-1	-1	-1	0	3	-1	.	.
COc1ccc(-n2nnnc2S(=O)(=O)Cc2ccc(C(=O)O)cc2)cc1	0	0	0	0	0	13*	15*	0
CCc1nnc(NS(=O)(=O)c2ccc(N)cc2)s1	-1	-1	1	2	2	-4	.	.
Cc1ccc(C(=O)O/N=C(\N)c2ccccn2)cc1	-2	-2	-3	-1	-8	-9	.	.
COc1ccc(C2CC(c3cccs3)=NN2S(C)(=O)=O)cc1 (stereo unspecified)	-2	2	2	1	3	3	.	.
C=Cc1ccc(COC(=O)c2cn(CC)c3nc(C)ccc3c2=O)cc1	-1	-1	-1	0	1	-1	.	.
O=C(/C=C/c1ccc(Cl)cc1)Nc1cc(S(=O)(=O)N2CCOCC2)ccc1N1CCOCC1	-1	-1	0	-2	-4	8.2*	2	0
C/C(CCc1ccc2c(c1)OCO2)=N\N=C1\NC(=O)CC(C(=O)Nc2ccc(Cl)cc2)S1 (stereo unspecified)	-1	0	0	-1	-5	11*	-5	0
O=C(Nc1cc(S(=O)(=O)N2CCCC2)ccc1Cl)c1cc(F)c(F)c(F)c1F	-1	1	0	-1	1	2	.	.
CCc1ccc(-c2cc3c(=O)n(CC(=O)NCCCN4CCC(Cc5ccccc5)CC4)nc(C)n3n2)cc1	0	4	0	0	2	10*	-11	3
SMILES	ssDAF12 agonist	hcDAF12 agonist	DAX1 inh-1	DAX1 inh-2	hgDAF12 agonist	SMARCA2 act	SMARCA2 act conf	GAL4-VP16 Luc
NC(=S)N/N=C/c1cc([N+](=O)[O-])ccc1Cl	-2	-1	3	-1	4	-7	.	.
COc1ccccc1/C=C/C(=O)OCC(=O)Nc1ccc(Cl)cn1	-1	1	2	0	2	8.9*	11*	1
COC(=O)c1cc(C(=O)Nc2nnc(CC(C)C)s2)cc([N+](=O)[O-])c1	-1	0	0	0	-2	12*	3	3
O=C(Nc1nnc(-c2cccnc2)s1)c1cnc2ccccc2c1	-1	0	.	3	7	8.0*	6	3
O=C(NCc1cccs1)c1ccc2ccccc2n1	-1	3	0	0	2	-3	.	.
Cc1ccccc1NC(=O)c1cccc(C(F)(F)F)c1	-2	0	0	0	-1	8.2*	5	1
Cn1c(=O)c2c(SCC(=O)N3CCCc4ccccc43)nc(C3CC3)nc2n(C)c1=O	-1	1	1	0	-3	-3	.	.
O=c1[nH]c2ccc(NCc3ccc(F)cc3)cc2[nH]1	-1	0	-1	0	-2	-2	.	.
CN(C)/C=C/C(=O)c1ccc2noc(-c3ccc(F)cc3)c2c1	-1	0	4.8*	1	5	11*	-1	0
CN(NC(=O)COc1ccccc1)c1ccccc1	-1	0	4	-1	-1	-3	.	.
CCN(CC)C(=O)C12CC3CC(CC(Cl)(C3)C1)C2	-2	-3	1	0	-1	3	.	.
COc1ccc(OCC(=O)OCC(=O)c2ccc(OC)c(F)c2)cc1	-1	0	0	-1	0	3	.	.
COC(=O)c1cc2c(c3c4cc(F)ccc4n(S(=O)(=O)c4ccccc4)c13)C(=O)N(Cc1ccco1)C2	-1	1	.	-2	-2	6	.	.
O=C(CSc1nc2ccccc2[nH]1)c1c[nH]c2ccccc12	-2	-2	1	0	2	-1	.	.
CC(C)c1ccc(NC(=O)COC(=O)C2CC3C=CC2C3)cc1 (stereo unspecified)	-2	-1	0	2	0	8.2*	3	2
N#Cc1ccccc1OCC(=O)OCC(=O)NC1CCS(=O)(=O)C1 (stereo unspecified)	-2	0	0	0	1	-1	.	.
COc1cccc(-c2ccc3c(N)c(C(=O)NC4CC4)sc3n2)c1	-1	1	4.7*	1	11*	13*	3	8.5*
